Screening results from PubChem.
Hits are enriched below; roughly 12% of the tested compounds scored in any of these assays.
Sfp inh = qHTS Assay for Inhibitors of Bacillus subtilis Sfp phosphopantetheinyl transferase (PPTase); 4'-phosphopantetheinyl transferase ffp (Bacillus subtilis), Q9F4F7; Biochemical Sfp PPTase activity, qHTS; Potency, µM, inactives show largest response in the series, negative = inhibition, usual class: inhibitors; 310,000 tested, 3.5% active; AID 1490, 2009;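 further: the enzyme is Sfp with the accession as filed and its product quenches rhodamine fluorescence; 0% = enzyme reaction without inhibitor and -100% = no enzyme wells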
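Fluorescence-quenching assay with 15 nM Sfp, 5 uM rhodamine-CoA and 12.5 uM BHQ-2-labelled ybbR peptide in pH 7.6 Hepes/MgCl2 buffer. Enzyme was pre-incubated with compound for 15 min at room temperature. Rate was taken from the 30-min fluorescence change (525/598 nm).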
JMJD2A Tudor = qHTS Assay for Inhibitors of JMJD2A-Tudor Domain; Lysine-specific demethylase 4A (Homo sapiens), O75164; AID 504339, 2011; AlphaScreen JMJD2A-Tudor / H3K4me3 peptide binding; 390,000 tested, 4.4% active; Potency, µM (highest dose often 114 µM), inactives show at the top dose activity change, negative = inhibition, actives largely listed as inhibitors; further: on the % scale 0 is the no-effect control and ±100 the full control effect; nearly all actives have a fitted effect of over 50% in size
HP1b chromo inh = HTS for Inhibitors of HP1-beta Chromodomain Interactions with Methylated Histone Tails; AlphaScreen HP1-beta / biotin-H3K9me3 peptide binding; AID 540317, 2011; 390,000 tested, 0.56% active; Potency, µM (doses to about 114 µM), without a hit: at the highest dose activity change, negative = inhibition, actives largely listed as inhibitors; further: nearly all actives have a fitted effect of over 70% in size
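AlphaScreen: HP1-beta (50 nM) preformed 30 min with biotin-H3(1-18)K9me3 peptide (50 nM) in PBS pH 7.4, 0.01% Tween-20. Compound added for 30 min at RT, then streptavidin donor/nickel chelate acceptor beads (10 ug/mL) for 30 min.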
BAZ2B block = qHTS Assay for Inhibitors of BAZ2B | Bromodomain adjacent to zinc finger domain protein 2B (Homo sapiens), Q9UIF8 | AlphaScreen BAZ2B-H3K14Ac peptide displacement | Potency, µM (titrated, usually from 114 µM), without a hit: at the highest dose activity change, negative = inhibition, actives largely listed as inhibitors | 360,000 tested, 4.4% active | AID 504333, 2011; further: on the % scale 0 is the no-effect control and ±100 the full control effect; nearly all actives have a fitted effect of over 60% in size
Target sequence (Q9UIF8 whole entry, looked up, the tested form may be a part): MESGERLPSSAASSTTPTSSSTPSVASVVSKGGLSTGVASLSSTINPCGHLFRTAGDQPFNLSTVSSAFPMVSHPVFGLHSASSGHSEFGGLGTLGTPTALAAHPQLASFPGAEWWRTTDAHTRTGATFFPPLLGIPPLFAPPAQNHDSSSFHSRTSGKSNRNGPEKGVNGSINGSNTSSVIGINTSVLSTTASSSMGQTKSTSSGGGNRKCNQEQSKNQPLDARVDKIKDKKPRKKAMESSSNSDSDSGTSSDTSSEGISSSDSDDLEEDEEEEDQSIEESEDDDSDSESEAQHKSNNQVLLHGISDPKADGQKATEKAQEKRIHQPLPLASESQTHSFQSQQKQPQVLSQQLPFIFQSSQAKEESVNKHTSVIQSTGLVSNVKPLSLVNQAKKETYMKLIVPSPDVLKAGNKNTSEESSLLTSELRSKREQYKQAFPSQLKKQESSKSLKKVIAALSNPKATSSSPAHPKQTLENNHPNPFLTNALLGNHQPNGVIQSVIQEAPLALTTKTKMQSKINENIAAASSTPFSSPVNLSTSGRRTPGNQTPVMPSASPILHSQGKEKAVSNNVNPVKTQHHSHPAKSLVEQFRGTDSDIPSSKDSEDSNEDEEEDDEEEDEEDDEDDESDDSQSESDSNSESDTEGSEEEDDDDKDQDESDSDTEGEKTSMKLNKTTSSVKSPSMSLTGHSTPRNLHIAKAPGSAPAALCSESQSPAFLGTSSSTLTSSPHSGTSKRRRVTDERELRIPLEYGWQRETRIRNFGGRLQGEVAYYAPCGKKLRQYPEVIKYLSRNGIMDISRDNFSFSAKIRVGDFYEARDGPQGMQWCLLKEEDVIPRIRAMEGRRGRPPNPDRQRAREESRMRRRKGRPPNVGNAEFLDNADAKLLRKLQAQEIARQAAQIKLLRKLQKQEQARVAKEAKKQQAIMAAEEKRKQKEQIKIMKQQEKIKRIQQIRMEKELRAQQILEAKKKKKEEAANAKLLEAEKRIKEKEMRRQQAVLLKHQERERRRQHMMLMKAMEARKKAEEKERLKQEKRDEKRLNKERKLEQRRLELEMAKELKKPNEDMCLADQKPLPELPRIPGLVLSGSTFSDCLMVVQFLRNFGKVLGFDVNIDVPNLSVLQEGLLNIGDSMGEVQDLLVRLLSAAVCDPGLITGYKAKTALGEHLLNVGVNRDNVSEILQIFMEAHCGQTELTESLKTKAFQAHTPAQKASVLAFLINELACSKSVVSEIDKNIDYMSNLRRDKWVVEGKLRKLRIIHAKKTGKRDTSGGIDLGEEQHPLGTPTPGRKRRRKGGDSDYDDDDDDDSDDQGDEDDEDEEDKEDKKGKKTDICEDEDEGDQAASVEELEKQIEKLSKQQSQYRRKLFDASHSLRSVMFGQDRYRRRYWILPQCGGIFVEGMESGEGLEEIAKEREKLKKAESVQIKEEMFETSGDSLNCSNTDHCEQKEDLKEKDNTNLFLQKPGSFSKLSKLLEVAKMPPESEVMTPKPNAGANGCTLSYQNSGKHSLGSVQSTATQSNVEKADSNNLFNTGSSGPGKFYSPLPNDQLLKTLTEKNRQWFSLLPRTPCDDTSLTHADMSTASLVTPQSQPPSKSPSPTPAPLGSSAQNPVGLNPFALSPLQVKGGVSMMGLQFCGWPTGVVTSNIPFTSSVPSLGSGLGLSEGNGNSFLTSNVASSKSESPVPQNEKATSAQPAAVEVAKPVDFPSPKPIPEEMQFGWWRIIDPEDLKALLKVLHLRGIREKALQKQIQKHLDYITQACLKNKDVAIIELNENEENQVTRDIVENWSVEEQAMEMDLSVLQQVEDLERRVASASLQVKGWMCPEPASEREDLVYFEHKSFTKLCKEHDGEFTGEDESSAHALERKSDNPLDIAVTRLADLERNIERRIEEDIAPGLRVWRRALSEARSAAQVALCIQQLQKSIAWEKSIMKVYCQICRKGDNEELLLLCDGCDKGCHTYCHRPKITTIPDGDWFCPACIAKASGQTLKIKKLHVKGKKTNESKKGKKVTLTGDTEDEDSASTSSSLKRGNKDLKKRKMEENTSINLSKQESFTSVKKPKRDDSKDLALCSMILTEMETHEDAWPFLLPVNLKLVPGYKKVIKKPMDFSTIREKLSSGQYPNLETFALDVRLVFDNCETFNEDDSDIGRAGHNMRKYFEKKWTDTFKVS
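BAZ2B 50 nM plus b-H3(5-23)K14Ac 50 nM, PBS pH 7.4/0.01% Tween-20, 30 min RT; compound added (max 110 uM), 30 min RT; streptavidin donor/Ni-chelate acceptor beads 10 ug/mL final, 20 min dark; AlphaScreen read.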
TDP1 inh = qHTS Assay for Inhibitors of Tyrosyl-DNA Phosphodiesterase (TDP1); Tyrosyl-DNA phosphodiesterase 1 (Homo sapiens), Q9NUW8; recombinant TDP1, AlphaScreen DNA substrate cleavage; Potency, µM (series often up to 130 µM), for the others: at the highest dose activity change, negative = inhibition, hits mostly inhibitors; 350,000 tested, 0.28% active; AID 485290, 2010; further: on the % scale 0 is the no-effect control and ±100 the full control effect; nearly all actives have a fitted effect of over 40% in size
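Signal: AlphaScreen proximity between streptavidin donor and anti-FITC acceptor beads on intact substrate. Reaction: Tdp1 1 nM, substrate 15 nM final, 5 min RT after 15 min compound preincubation.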
G9a inh = qHTS Assay for Inhibitors of Histone Lysine Methyltransferase G9a. AID 504332, 2011. 350,000 tested, 8.8% active. G9a H3K9 monomethylation, AlphaScreen, 2 h. Potency, µM (top dose mostly 102 µM), without a hit: at the highest dose activity, negative = inhibition, usual class: inhibitors. Histone-lysine N-methyltransferase EHMT2 (Homo sapiens), Q96KQ7; further: on the % scale 0 is the no-effect control and ±100 the full control effect; nearly all actives have a fitted effect of over 75% in size
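Signal arises when biotinylated H3K9 peptide, once monomethylated, bridges streptavidin donor and antibody-captured acceptor beads. Enzyme at 20 nM was preincubated 15 min with test compounds; peptide 500 nM and SAM 20 uM then reacted for 2 h.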
Active calls of the source: *; ? = inconclusive; . = not tested or not shown; [ ] = dose if it differs, or a comment. The call rests on the fitted dose curve; in most records, active means well fitted curve in the direction sought with a large enough effect; inconclusive means small, poorly fitted or top-dose-only effect, or another doubt; inactive means no such curve, though single readings can be large; an effect the other way counts as inactive or inconclusive. Potency means the concentration at half of the fitted maximal effect.

SMILES	Sfp inh	JMJD2A Tudor	HP1b chromo inh	BAZ2B block	TDP1 inh	G9a inh
Cc1ccc(S(=O)(=O)c2nc(-c3ccco3)oc2SCc2ccc(F)cc2)cc1	.	-8.9%	17.9%	-13.1%	0.0%	?
CCOc1cccc(/C=C/c2ccc3cccc(O)c3n2)c1O	79.4µM*	-25.4%	21.6%	-24.6%	.	-14.4%
COc1ccc(N2CCN(C(=O)Cc3ccc(Br)cc3)CC2)cc1	7.9%	-35.4%	-19.1%	?	.	?
Cc1ccc(CN2CC(C(=O)Nc3cc(S(C)(=O)=O)ccc3Cl)CC2=O)cc1 (stereo not drawn)	8.0%	-26.6%	7.6%	50.1µM*	-2.8%	?
Cc1cc(N2CCN(C)CC2)nc2ccc(NC(=O)Nc3cccc(Cl)c3)cc12	.	-19.4%	10.8%	-4.8%[57.1 µM]	2.1%	?
CC(=O)Nc1ccc2c(c1)nc(CCNC(=O)c1ccco1)n2C	9.0%	-9.2%	15.7%	-1.4%	7.2%	6.5%
N#Cc1ccc(C(=O)Nc2ccc3ccccc3c2)cc1	7.9%	-19.3%	-19.1%	-2.3%	4.3%	44.7µM*
O=C1CCCN2N=C(SCC(=O)Nc3ccccc3C(F)(F)F)SC2=N1	-3.4%	?	?	56.2µM*	-0.4%	19.2%
CCNc1nc(C#N)nc2c1ncn2-c1cccc(Cl)c1	.	-0.7%	.	.	-1.0%	.
O=C(O)C1CCNCC1	.	.	.	.	9.9%[56.1 µM]	-14.9%[59 µM]
CC(=O)Nc1ccc(S(=O)(=O)N2CCCN(S(=O)(=O)c3ccc4c(c3)OCCO4)CC2)cc1	.	-14.3%	.	.	2.1%	.
Cn1cnnc1SCC(=O)Nc1nc(-c2ccccc2)cs1	-25.7%	6.2%	42.3%	?	35.5µM*	-18.4%
COC(=O)c1ccc(-c2ccc(/C=N/N3C(=O)C4C5C=CC(CC5)C4C3=O)o2)cc1 (stereo not drawn)	15.2%	-4.0%	4.6%	-28.1%	5.1%	.
CC1(C(=O)OCC(=O)Nc2ccc(C(N)=O)cc2)CC1(Cl)Cl (stereo not drawn)	11.5%	9.8%	37.0%	-11.3%	-1.2%	-15.5%
Cc1cc(C)n(-c2nc(SCCN(C)C)c3c4c(sc3n2)COC(C)(C)C4)n1	8.4%	-33.6%	-6.4%	5.1%	2.0%	-35.3%[59 µM]
Cc1ccccc1N/N=C1\CCCNC1=O	?	?	-16.7%	-33.4%	9.2%	?
CC(C)CSc1oc(-c2ccco2)nc1S(=O)(=O)c1ccccc1	-6.3%	3.5%	63.4%	-19.6%	.	35.5µM*
CN(Cc1ccccc1)C(=O)[C@H]1CCC(=O)N1Cc1ccco1	?	-5.5%	42.6%	-21.9%	-2.3%	44.7µM*
S=c1[nH]nc(-c2ccc3ccccc3n2)o1	1.5%	-32.8%	68.7%	6.1%	9.6%	8.91µM*
CC(C)N(C(=O)[C@H]1CC(CC(=O)NCCC2=CCCCC2)C(=O)N2CCc3c([nH]c4ccccc34)[C@]12C)C(C)C (stereo partly drawn)	.	?	-6.7%	.	5.6%	.
COc1ccc2c(=O)c3c(=O)n(Cc4ccco4)c(-c4ccccc4)nc3oc2c1	31.6µM*	-27.4%	6.0%	-13.0%	7.1%	?
COc1cc(/C=C/c2sc3ccccc3[n+]2CCCS(=O)(=O)[O-])ccc1O	6.31µM*	-32.6%	31.6µM*	44.7µM*	1.2%	11.2µM*
CC1=NN(C(C#N)c2ccccc2C)C(C)(C)C1 (stereo not drawn)	18.3%	1.4%	43.9%	-14.1%	-5.5%	0.6%
Cc1ccc(CCNc2ccccc2C)cn1	16.7%	-23.3%	-3.5%	7.9%	2.6%	-22.6%[59 µM]
Nc1c(C(=O)NCc2ccc3c(c2)OCO3)nnn1Cc1ccc(Br)cc1	0.2%	-23.8%	17.9%	-1.5%	7.7%	-3.6%
SMILES	Sfp inh	JMJD2A Tudor	HP1b chromo inh	BAZ2B block	TDP1 inh	G9a inh
CCC(C)[C@H](N)c1nnc(SCc2ccc(Cl)c(Cl)c2)o1 (stereo partly drawn)	.	3.0%	60.8%	?	3.2%	8.91µM*
Cc1cc(OC(C)C(=O)NCCN2CCOCC2)c2c(C)cc(=O)oc2c1 (stereo not drawn)	25.9%	-17.2%	22.3%	-0.6%	1.5%	.
O=C(CSc1nnc(-c2ccccc2)c(-c2ccccc2)n1)NC1CCCCC1	.	-18.5%	3.7%	-8.3%	2.6%	-35.5%[59 µM]
CCOc1cc(/C=C2\SC(=S)N(NS(=O)(=O)c3ccccc3)C2=O)ccc1O	-15.0%	-26.8%	2.5%	?	.	-1.4%[2.33 µM]
COc1ccc2c(C)cc(=S)[nH]c2c1	?	-15.8%[11.4 µM]	14.7%	-26.8%	2.6%	39.8µM*
CC(=O)NN1C(=O)/C(=C\c2ccccc2)SC1=S	13.0%	-26.1%	25.3%	-28.5%	0.0%	11.9%
O=C(CNCc1ccc(Cl)cc1)Nc1ccc2c(c1)OCCO2	-24.0%	17.8µM*	?	56.2µM*	2.7%	11.2µM*
COc1ccc(S(=O)(=O)N2CCN(Cc3cccc(OC)c3OC)CC2)cc1	12.7%	-8.8%	21.4%	-11.3%	.	-0.1%[0.501 µM]
CN(C)S(=O)(=O)c1cccc(-c2csc(N/N=C/c3ccco3)n2)c1	14.1µM*	?	?	35.5µM*	9.8%	-15.0%[12.7 µM]
O=C(Oc1cccc2cccnc12)c1cccc([N+](=O)[O-])c1	0.8%	50.1µM*	2.1%	15.8µM*	-1.2%	9.0%
COc1ccccc1/C=C/c1ccc2cccc(O)c2n1	0.4%	-31.5%	1.9%	-8.7%	.	7.7%
CC(=O)c1cc(-c2ccc(F)cc2)n(CCC(=O)NCc2ccc(C)cc2)c1C	.	-7.1%	-7.4%	-8.2%	3.8%	-29.8%[59 µM]
COc1ccc(-c2nc3c4ccccc4ccn3c2CN2CCCCC2)cc1	12.8%	?	-2.6%	?	4.8%	39.8µM*
CN(C)c1ccc(/C=N/n2c(C3CCCCC3)n[nH]c2=S)cc1	-19.7%	39.8µM*	?	?	.	10µM*
CC(C)CN(C(=O)COC(=O)c1nc(Cl)ccc1Cl)c1c(N)n(Cc2ccccc2)c(=O)[nH]c1=O	21.4%	2.9%	30.6%	-2.3%	2.8%	57.4%
COc1ccccc1CN1CN(S(=O)(=O)c2ccccc2)c2nc3ccccc3nc21	4.5%	-8.8%[11.4 µM]	-6.7%	-5.5%	.	31.6µM*
COc1cccc(CNCC(=O)N2C(C)CCCC2C)c1 (stereo not drawn)	-11.5%	3.55µM*	?	50.1µM*	-8.4%	12.6µM*
Cc1ccc(Nc2nc(=O)[nH]nc2C)cc1	5.4%	-4.4%	0.7%	3.2%	0.0%	?
CC(C)N(C(=O)[C@H]1C[C@H](CC(=O)NC(C)(C)C)C(=O)N2CCc3c([nH]c4cc(-c5ccco5)ccc34)[C@]12C)C(C)C	.	50.1µM*	?	.	5.5%[56.1 µM]	.
O=C(Nc1nc2ccc(F)cc2s1)c1ccccn1	10.2%	-12.5%	60.6%	39.8µM*	9.2%	-3.2%
COc1ccc(N2CCN(C(=O)COC(=O)CCOc3ccc(C(C)(C)C)cc3)CC2)cc1	.	-0.7%	19.8%	-9.8%	2.3%	-42.3%
